Measurements from PubChem BioAssay (Tox21).
Results filed as inconclusive are left out. Values without a mark were called inactive. The call rests on the fitted dose curve; in most records, active means well fitted activation curve with a large enough effect in the repeat runs; inconclusive means weak or mixed curves; inactive means flat fitted curve, though single readings scatter.

Assay: A CellTox Green Cytotoxicity Assay to monitor cytotoxicity in HepG2 cells - 24 hour (AID 1224878); further: nearly all actives have a fitted effect of over 45% in size
Details: CellTox Green fluorescence; series mostly up to 76.8 µM; cytotoxicity: at the top concentration
From the text: National Center for Advancing Translational Sciences [NCATS]
NIH Chemical Genomics Center [NCGC]
U.S. Environmental Protection Agency [EPA]
National Institutes of Environmental Health Sciences [NIEHS]
National Toxicology Program [NTP]
Cell-based models are critical for drug discovery. Determining the natural cytotoxic effects resulting from test compounds is an essential research activity. A CellTox Green Cytotoxicity Assay to monitor cytotoxicity in real time of continues cell culture during 40 hours of the compound treatment was used to screen Tox21 10K library compounds in HepG2 cells. CellTox Green Cytotoxicity Assay is a nonlytic, homogeneous, biofluorescent method to measure cytotoxicity in cell culture after experimental manipulation. The assay system uses a proprietary asymmetric cyanine dye that is excluded from viable cells but preferentially stains the dead cell's DNA. […] Viable cells produce no appreciable increases in fluorescence. Therefore, the fluorescence signal produced by the binding interaction with dead cell DNA is proportional to cytotoxicity.
The mixture of HepG2 cell suspension and reagents were dispensed at 600cells/6 ul/well in 1536-well tissue culture treated black solid bottom plates using a Multidrop dispenser. After the assay plates were incubated at a 37 C/5% CO2 incubator for 5 hours, 23 nL of compounds dissolved in DMSO, positive and negative controls was transferred to the assay plate by a pintool work station. The plates were incubated at 37 C for 40 hours. The fluorescence intensity were measured at 0h, 8h, 16h, 24h, 32h and 40h time points using ViewLux plate reader during compound treatment.
On the % scale 0 is the no-effect control and ±100 the full control effect.

SMILES | cytotoxicity
Oc1ccc2c(c1)OC[C@@H](N1CCC(O)(c3ccc(F)cc3)CC1)[C@H]2O | -7.31% [at 35.3 µM]
OCCN1C[C@H](O)[C@@H](O)[C@H](O)[C@H]1CO | -10.3% [at 35.3 µM]
O=C(O)/C=C/c1ccc(Cn2ccnc2)cc1 | -6.52% [at 35.3 µM]
COC(=O)CCCC(=O)O | -12.2%
CCCCC1CCCCC(=O)O1 (stereo not given) | 9.05%
CCO[Si](CCCN=C=O)(OCC)OCC | -3.47%
CC(C)CCCCCCN | 14.2%
CC(=O)c1ccc(C)cc1 | -2.56%
CCCCC=O | 6.29%
COC(C(=O)O)c1ccccc1 (stereo not given) | -1.73%
COc1cccc(OC)c1 | -15.4%
c1ccc(SCCSc2ccccc2)cc1 | 5.9%
Cc1ccc(Nc2ccc(O)c3c2C(=O)c2ccccc2C3=O)cc1 | -7.53%
CCOC(=O)[C@H](CCc1ccccc1)N[C@@H](C)C(=O)N1CCC[C@H]1C(=O)O | 11.8% [at 35.3 µM]
CC(C)N1C(=O)c2ccccc2C1=O | 5.32%
N[C@@H](CS)C(=O)O | -9.11%
Cn1cnc2c(=O)[nH]c(N)nc21 | 5.92%
NC(=O)Nc1nc2ccccc2[nH]1 | -1.01%
CCOC(=O)Nc1ccc2c(c1)N(C(=O)CCN1CCOCC1)c1ccccc1S2 | -4.49% [at 35.3 µM]
CC(C)(O)C(=O)c1ccc(OCCO)cc1 | 0.382%

SMILES | cytotoxicity
CCCCCCCCCCC1CO1 (stereo not given) | 4.1%
O=C1OC(=O)c2cc([N+](=O)[O-])ccc21 | -10.2%
CCn1cc(C(=O)O)c(=O)c2cc(F)c(N3CCN(C)CC3)cc21 | -13.3% [at 15.8 µM]
C=CCn1c(=O)n([C@@H]2O[C@H](CO)[C@@H](O)[C@H]2O)c2nc(N)[nH]c(=O)c21 | -8.19% [at 35.3 µM]
CCCCCCCCCCCCCCCCCC(=O)OCCCCCCCCCCCCCC(C)C | -7.06%
CC(C)CCCC(C)CCCC(C)CCCCC(C)CCCC(C)CCCC(C)C (stereo not given) | 1.94% [at 35.3 µM]
CCCCN(CCO)CCO | -3.2%
CCCc1ccccc1O | 12.6%
C=CCOc1nc(OCC=C)nc(OCC=C)n1 | 0.0456%
CCOC(=O)Cn1c(=O)sc2cccc(Cl)c21 | 29.9%
C[C@H](O)C(=O)Nc1c(I)c(C(=O)NC(CO)CO)c(I)c(C(=O)NC(CO)CO)c1I | 3.22% [at 35.3 µM]
CCC(=O)c1cccc(Cl)c1 | -13.5%
CC1=CCC2C(C1)C2(C)C (stereo not given) | 3%
NS(=O)(=O)c1cc(C2(O)NC(=O)c3ccccc32)ccc1Cl (stereo not given) | 0.0915% [at 35.3 µM]
CNc1ncnc2nc[nH]c12 | -2.57%
COCCOC(=O)CC#N | -16%
CC(=O)N[C@@H](CCC(N)=O)C(=O)O | -1.01% [at 35.3 µM]
O=[N+]([O-])c1ccc(CCO)cc1 | 2.27%
CCN(CC)C(=O)c1ccc(O)c(OC)c1 | -0.656% [at 35.3 µM]
C=C(C)C(=O)OCCCCCCCCCCCCCCCCCC | -0.0576% [at 15.8 µM]
